Compound activity as filed in PubChem BioAssay.
The sample as a whole holds a higher share of hits than the screen did.
HT1080 IDH1KD tx: qHTS for induction of synthetic lethality in tumor cells producing 2HG: qHTS for the HT-1080-IDH1KD cell line; HT-1080 IDH1 knockdown viability, ATP luminescence, 48 h; Potency, µM (doses to about 46.1 µM), actives largely listed as cytotoxic; AID 686971, 2013; actives 2% (n = 360,000)
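In this qHTS, HT-1080 cells depleted of IDH1 are exposed for 48 h at 37 °C to compound titrations. Toxicity is scored from CellTiter-Glo luminescence, with DMSO as full viability and medium alone as none.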
TDP1 cell CPT: qHTS for Inhibitors of human tyrosyl-DNA phosphodiesterase 1 (TDP1): qHTS in cells in presence of CPT. chicken DT40 Tdp1-/-;hTDP1 cells + 20 nM CPT, ATP luminescence, 48 h. Potency, µM (top dose mostly 46.2 µM), usual class: inhibitors. actives 12% (n = 420,000); also: nearly all actives have a fitted effect of over 55% in size
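Chicken DT40 Tdp1-/- cells stably complemented with human TDP1 were seeded at 400 cells/well in medium containing 20 nM camptothecin, exposed to pin-transferred compounds, and grown at 37 °C for at least 48 hr. Viability was read as ATP luminescence.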
DT40 TDP1 no CPT: qHTS for Inhibitors of human tyrosyl-DNA phosphodiesterase 1 (TDP1): qHTS in cells in absence of CPT; DT40 Tdp1-/- hTDP1 cells, no CPT, ATP luminescence, 48 h; Potency, µM (doses to about 46.2 µM), actives largely listed as inhibitors; actives 15% (n = 420,000); AID 686978, 2013; also: nearly all actives have a fitted effect of over 55% in size
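Luminescent ATP content (CellTiter-Glo) served as the growth readout. Knockout chicken DT40 cells expressing human TDP1 were exposed to compounds without camptothecin for a minimum 48 hr at 37 °C.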
IL-1B inflam inh: qHTS for Inhibitors of Inflammasome Signaling: IL-1-beta AlphaLISA Primary Screen; THP-1 LPS/ATP IL-1B secretion, AlphaLISA, 16 h; active compounds read low; activity change, % at 57.5 µM; actives 4.7% (n = 360,000); AID 743279, 2014; in the data active = activity change below about -50%; inconclusive = mostly about -30% to -49%
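Secreted IL-1B measured by AlphaLISA bead assay after 16 h compound exposure of THP-1 cells; compounds (final up to 57.5 uM) added 1 h before LPS (250 ng/mL) and ATP (1.25 mM) stimulation; lower signal means less secretion.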
HT1080-NT tox: qHTS for induction of synthetic lethality in tumor cells producing 2HG: qHTS for the HT-1080-NT fibrosarcoma cell line; AID 686970, 2013; Potency, µM (top dose mostly 46.1 µM), actives largely listed as cytotoxic; actives 1.6% (n = 360,000); HT-1080-NT fibrosarcoma viability, CellTiter-Glo ATP luminescence, 48 h;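 also: NT is the 2HG producing partner of a matched IDH1 knockdown line; nearly all actives have a fitted effect of over 55% in size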
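750 cells/well, RPMI + 5% FBS; 2 h settle, compound pin-transfer, 48 h at 37 degrees C. CellTiter-Glo 10 min RT, luminescence. Normalized to DMSO and media-only wells.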
12-LOX inh: Primary qHTS assay for inhibitors of human arachidonate 12S-lipoxygenase (ALOX12): Round 2; Polyunsaturated fatty acid lipoxygenase ALOX12 (Homo sapiens), P18054; Potency, µM (highest dose often 108 µM), hits mostly inhibitors; actives 1.1% (n = 580,000); purified 12hLO, xylenol orange hydroperoxide absorbance; AID 1671190, 2021
Target sequence (P18054 whole entry, looked up): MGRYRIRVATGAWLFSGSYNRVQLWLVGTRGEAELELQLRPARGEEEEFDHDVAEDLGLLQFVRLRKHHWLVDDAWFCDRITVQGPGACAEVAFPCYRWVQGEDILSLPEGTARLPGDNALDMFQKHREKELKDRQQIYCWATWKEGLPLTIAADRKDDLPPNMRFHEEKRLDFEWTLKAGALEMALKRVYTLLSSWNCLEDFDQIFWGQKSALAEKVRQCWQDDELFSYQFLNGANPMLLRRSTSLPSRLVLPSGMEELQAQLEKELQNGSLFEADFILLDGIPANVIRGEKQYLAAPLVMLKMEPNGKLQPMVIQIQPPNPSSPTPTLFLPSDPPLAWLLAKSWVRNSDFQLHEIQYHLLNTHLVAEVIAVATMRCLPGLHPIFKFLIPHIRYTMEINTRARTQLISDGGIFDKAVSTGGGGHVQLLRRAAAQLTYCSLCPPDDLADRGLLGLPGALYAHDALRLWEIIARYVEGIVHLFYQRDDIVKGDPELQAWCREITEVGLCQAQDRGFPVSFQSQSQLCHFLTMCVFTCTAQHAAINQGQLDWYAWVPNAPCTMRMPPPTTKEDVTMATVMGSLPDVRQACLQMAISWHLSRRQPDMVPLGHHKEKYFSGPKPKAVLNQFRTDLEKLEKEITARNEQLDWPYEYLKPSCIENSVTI
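Hydroperoxide product was detected by ferrous iron/xylenol orange as the 573 to 405 nm absorbance ratio. Arachidonic acid at 40 uM (final) was turned over for 30 min at room temperature by 150 nM human 12hLO, pH 7.0 Hepes buffer, after 15 min compound preincubation.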
Hits are given with their value; . = inactive; ? = inconclusive; / = not tested or not shown. Unless noted, calls follow the shape of the dose curve; as a rule, active = well fitted curve in the direction sought with a large enough effect; inconclusive = small, poorly fitted or top-dose-only effect, or another doubt; inactive = no such curve, though single readings can be large; an effect the other way counts as inactive or inconclusive.

SMILES	HT1080 IDH1KD tx	TDP1 cell CPT	DT40 TDP1 no CPT	IL-1B inflam inh	HT1080-NT tox	12-LOX inh
CCOc1ccc(NC(=O)c2cc3c(=O)n(C)c4ccccc4c3n2C)cc1	.	8.2µM	16.4µM	.	.	.
Oc1c(C(c2ccccc2Cl)N2CCCC2)ccc2cccnc12 (stereo unspecified)	?	15µM	16µM	.	?	?
Cc1ccc(NC(=O)Nc2cccs2)c(C)c1	/	15µM	?	/	/	.
O=C(NC1CCCc2ccccc21)C1CCN(S(=O)(=O)N2CCCCCC2)CC1 (stereo unspecified)	.	13µM	18µM	.	.	.
COc1ccc(-c2cc(C(F)(F)F)nc(SCC(=O)N3CCC(C)CC3)n2)cc1	/	?	?	/	/	.
O=C(OCC(=O)N1CCCCC1)c1cc(S(=O)(=O)N2CCOCC2)c(Cl)cc1Cl	.	.	.	-59	.	.
O=C(Nc1ccccc1Cl)c1ccc(Cl)cc1Cl	.	.	.	.	.	.
O=C(CSCc1nc2cccnc2n1C1CCCCC1)NCc1cccc(Cl)c1	/	23µM	10µM	/	/	.
Cn1cc(CN2C[C@@H](F)[C@@H](OCc3nc4ccccc4[nH]3)C2)c2ccccc21	/	/	/	/	/	.
O=C(CN1CCN(c2ccc(Cl)cc2)CC1)NCc1ccccc1	.	?	?	-61	.	.
CCC(=O)Nc1cccc(C(=O)/C=C/c2cc(Br)ccc2OC)c1	8.2µM	2.91µM	4.11µM	-104.5	8.2µM	.
Cc1cccnc1C(=O)NC1CCN(c2ccc(=O)n(C)n2)CC1	/	/	/	/	/	.
COCC1CN(C2CCC2)CC12CCN(C(=O)c1cccc(OC)c1)CC2 (stereo unspecified)	/	/	/	/	/	.
COc1ccc(-n2nnnc2C2CCN(S(=O)(=O)c3cccc(Cl)c3C)CC2)cc1	/	21µM	26µM	/	/	.
COC(=O)c1ccc(C(=O)OC)c(NC(=O)CSCC(=O)O)c1	.	.	.	.	.	?
CCOC(=O)C1(CC2CC2)CCN(C(=O)c2cc(C3CC3)nc3ccccc23)CC1	.	?	23µM	-84	.	.
COc1cc(OC)c(OC)cc1/C=N/NC(=S)NCC1CCCO1 (stereo unspecified)	?	7.31µM	?	.	?	.
Cc1ccc2c(c1)c1c(c(=O)n(-c3ccccc3C)c(=O)n1CC(=O)NCc1ccccc1)n2C	/	?	18µM	/	/	.
O=C(c1cnc(Cl)c(Cl)c1)N1CCN(S(=O)(=O)c2ccc3ccccc3c2)CC1	.	?	16µM	-102	.	?
CCCCNc1c(-c2ccc(SC3CCCCC3)cc2)nc2cnccn12	?	15µM	?	.	?	?
CC(=O)N1CCCC2(C1)CN(C)c1ccc(C(=O)NCCOc3ccccc3)cc12 (stereo unspecified)	/	/	/	/	/	.
O=C(C[C@H]1C[C@H](C(=O)N2CCOCC2)[C@@]2(CCC3CCCC3)c3[nH]c4cc(-c5ccco5)ccc4c3CCN2C1=O)NCc1ccco1	?	?	16µM	-55	.	?
COc1ccc2nc(C)c(C(=O)NC3CCCCCC3)cc2c1	/	/	/	/	/	.
Cc1nc2c(=O)n(-c3ccc(F)cc3F)nc(C)c2s1	.	.	.	.	.	?
CCOc1cccc(/C=C/c2ccc3cccc(O)c3n2)c1O	?	15µM	21µM	-97	.	?
